# Assay results from PubChem BioAssay (NCI).
# Compounds without any hit were thinned out: in the full panel of roughly 83,000, 20% have a hit.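 For each line, cells grew in 96-well plates with the test compound present at a single concentration for 48 hours.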 Values without a mark were called inactive. The source made the active and inactive calls.
# Tested on: SW-620 colon
# Experiment: NCI-60 one-dose screen, 48 h (100 = growth as untreated, 0 = no growth, -100 = all killed)
# Settings: 10 µM unless noted
# Experimental: Growth inhibition of the SW-620 human tumor cell line is measured as a screen for anti-cancer activity. Cells are grown in 96 well plates and exposed to the test compound for 48 hours. Compounds are tested at a single concentration, which is 10^-5 M for most compounds. The reported endpoint is percent growth (GI% or GIPRCNT), where numbers from 0 - 100% represent growth inhibition, and numbers from -100% - 0 represent cell death. For example, a value of 40 represents 60% growth inhibition. A value of 0 means no net growth occurred over the course of the experiment. A value of -40 indicates 40% of cells at the beginning of the experiment died by the end of the experiment. A value of -100 means all cells are dead at the end of the experiment.
# NCI-60 Human Tumor Cell Lines Screen was performed using the standard one-dose NCI protocol, which is described in more detail at https://dtp.cancer.gov/discovery_development/nci-60/default.htm.
# Compounds with GIPRCNT values below 10 were considered active. Activity score was based on GIPRCNT using the following formula: […]
# Score is 0 for GIPRCNT values of 100 or above, 50 for GIPRCNT values of 0, and 100 for GIPRCNT values of -100.
row,Compound,growth
1,COc1cccc(-c2nc3sccn3c2-c2ccnc(NCCCNS(=O)(=O)c3c(Cl)cccc3Cl)c2)c1,76.8%
2,COc1ccc(-c2nc3ccc(-c4nc5ccc(N6CCN(c7ccc(F)cc7)CC6)cc5[nH]4)cc3[nH]2)cc1OC,46.5%
3,COc1cc2nc(N3CCCC3)nc(Nc3ccccc3)c2cc1OC,-20.4% (active)
4,CC(=O)c1cc2c(N)c(C(=O)Nc3cccc4ccccc34)sc2nc1C,17.8%
5,CC(=O)c1cc(C(=O)c2ccc3c(c2)Sc2ccccc2N3)n2ccccc12,23.9%
6,CC(=O)c1cc2c(N)c(C(=O)Nc3cccc(F)c3C)sc2nc1C,85.9%
7,CCOC(=O)c1c(CN2CCN(C)CC2)nc2ccc(Cl)cc2c1-c1ccccc1,94.8%
8,Cc1ccc2c(c1)C(=O)/C(=C/c1cccc(OCC(=O)c3ccc(Cl)cc3)c1)CS2,25.1%
9,Cn1cc(C(=O)c2nc(-c3c[nH]c4ccc(F)cc34)no2)c2cc(F)ccc21,87.9%
10,O=S(=O)(Nc1ccc(OC(F)F)cc1)c1ccc(-c2cnc(C3CC3)o2)cc1,35.2%
11,COc1ccc(/C=C\c2cc(OC)c(OC)c(OC)c2)cc1OC(=O)c1cccc(Cn2cc(CCOC(=O)[C@H](N)Cc3cn(C)c4ccccc34)nn2)c1,28.6%
12,COc1cc(CNc2oc(-c3ccccc3)c(-c3ccccc3)c2C#N)cc(CN2CCN(C)CC2)c1O,31.8%
13,Cc1[nH]c(-c2ccc3cc[nH]c3c2)c2c1C(=O)CCCC2,73.9%
14,COC(=O)c1ccc(NC(=O)c2ccc(-c3cccc([N+](=O)[O-])c3)o2)cc1,101%
15,O=C(N/N=C/c1c[nH]c2ccccc12)c1cc(-c2ccccc2)on1,102%
16,COc1ccc(/C=C/C(=O)c2cc(O)ccc2O)cc1,100%
17,COc1ccc(/C=C(\C#N)C(=O)Nc2cccc(Nc3nc(SC)nc(-c4cccc([N+](=O)[O-])c4)c3C#N)c2)cc1OC,102%
18,COc1cccc2c1C(=O)c1c(O)c3c(c(O)c1C2=O)C[C@](O)(C(=O)CO)C[C@H]3O[C@@H]1C[C@@H](NC(=O)CCCN(C)C2(c3ccc(F)cc3)CC3CCC2C3)[C@H](O)[C@@H](C)O1 (stereo not given in full),-78.5% (active)
19,O=c1ccccc(-c2ccc(Br)cc2)c1O,26.8%
20,C=CC(=O)Nc1cccc(-c2nc(SC)nc(NCc3ccccc3)c2C#N)c1,89%

row,Compound,growth
1,COc1cc(/C=C/c2cc(/C=C/c3ccc(O)c(OC)c3)n(-c3c(C)cccc3C)c(=O)n2)ccc1O,7.79% (active)
2,CC(=O)Oc1ccc(Cl)cc1CN(C(C)=O)C1CCCCC1,105%
3,CC(C)(C)c1cc(/C=N\NC(=O)/C=C/C=C/c2ccc3c(c2)OCO3)c(O)c(C(C)(C)C)c1,74.6%
4,Nc1nc2ccc3[nH]ncc3c2c2c1CCCC2,1.68% (active)
5,CSc1ccc(-c2ccccc(=O)c2O)cc1,29.2%
6,CCc1nnc(CNc2ccc(Cl)cc2)o1,97.7%
7,O=C1Nc2ccc(Br)cc2C12Oc1ccccc1C1CC(c3ccc(F)cc3)=NN12 (stereo not given),99%
8,Cc1ccc2oc(=O)cc(C3c4ccc([nH]4)C(c4cc(=O)oc5ccc(C)cc45)c4ccc([nH]4)C(c4cc(=O)oc5ccc(C)cc45)c4ccc([nH]4)C(c4cc(=O)oc5ccc(C)cc45)c4ccc3[nH]4)c2c1 (stereo not given),-7.64% (active)
9,COc1cc2c(cc1O)CC[C@@H]1[C@@H]2CC[C@]2(C)[C@@H](NCCN(C)C)CC[C@@H]12,-80.4% (active)
10,C#CCOc1ccc2ncnc(N3CCC(NC(=O)CCl)CC3)c2c1,55.8% [8.25 µM]
11,COc1ccc(S(=O)(=O)N2CCN(C)CC2)cc1NC(=O)c1[nH]c(C)c2c1CCCCC2=O,70.7%
12,C=C1C(=O)O[C@H]2[C@H]1CC/C(COC(=O)c1cc3cc(OC)ccc3[nH]1)=C\CC[C@@]1(C)O[C@@H]21,-75.7% (active)
13,COc1cccc(-c2nc3sccn3c2-c2ccnc(NCCNS(=O)(=O)c3ccccc3)c2)c1,40.8%
14,C[n+]1ccccc1/C=C/c1ccc2cccc(O)c2n1,52.1%
15,Cc1ccccc1COc1ccc(-c2onc(C)c2-c2ccc(Cl)cc2)cc1,31.7%
16,O=C(COc1ccc(/C=C2\COc3ccccc3C2=O)cc1)Nc1nccs1,69.1%
17,O=C(CCCCC(=O)N/N=C\c1ccccc1O)N/N=C\c1ccccc1O,34.2%
18,CC(=O)OC[C@H]1O[C@H](OC(C)=O)[C@H](NC(=O)/C=C/CCl)[C@@H](OC(C)=O)[C@@H]1OC(C)=O,26%
19,CCOC(=O)c1c(C(=O)OCC)c2cc(-c3ccn4c(C(=O)c5ccccc5)c(C(=O)OCC)c(C(=O)OCC)c4c3)ccn2c1C(=O)c1ccccc1,105%
20,C=C(C)[C@@H]1CC[C@]2(C(=O)OC)CC[C@]3(C)[C@H](CC[C@@H]4[C@@]5(C)C/C(=C/c6cccc(I)c6)C(=O)C(C)(C)[C@@H]5CC[C@]43C)[C@@H]12,101%
